Bioassay records from PubChem.
In the library only some 20% were active in any assay of this set; here they are far more common.
Shiga toxin inh: Shiga toxin inhibition | Vero cells, Shiga toxin protein synthesis inhibition reporter | inhibition, % at 38.7 µM | hit rate 9.2% among 290,000 | AID 2315; in the data active means inhibition mostly above about 28%, no sharp cut-off; inactive means mostly below about 43%; further: 0% is about no effect
HCMV inh: human cytomegalovirus inhibition; HFF cells, HCMV-luciferase reporter, 72 h; stronger effect = lower value; activity change, negative = inhibition, % at 57.5 µM; hit rate 4.5% among 410,000; AID 1259415; in the data active means activity change below about -60%; inconclusive means no clear call, values can overlap the other calls; inactive means above about -39%; further: on the % scale 0 is the no-effect control and ±100 the full control effect
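Two compound doses tested in HFFs infected with HCMV-luciferase, MOI 1 PFU/cell, 72 h at 37C. Lysate luminescence read with OneGlo; data normalized against buffer-only and 10uM Salinomycin inhibitor controls.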
Pf growth 48h: P. falciparum growth inhibition at 48 hours (one generation) | P. falciparum luciferase growth in erythrocytes, 48 h | Potency, µM (doses to about 28.7 µM), for inactives: top-dose activity change, negative = inhibition, hits mostly inhibitors | hit rate 5.9% among 310,000; further: potency means the concentration at half of the fitted maximal effect; on the % scale 0 is the no-effect control and ±100 the full control effect
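In quantitative HTS format, infected erythrocytes bearing luciferase-reporter parasites were treated for a single generation at 37 C. Luminescence after adding detection reagent served as the growth measure.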
Cycloheximide cs: counter-screen for Shiga toxin inhibitors: cycloheximide protein synthesis inhibition. hit rate 12% among 300,000. max response, %. cell reporter, cycloheximide protein synthesis inhibition counterscreen; in the data active means max response mostly above about 13%, no sharp cut-off; inactive means mostly below about 14%; further: read at 38.3 µM for the half of the compounds with a filed dose; 0% is about no effect
Pf growth 96h: P. falciparum growth inhibition at 96 hours; Potency, µM (doses to about 28.7 µM), without a hit: at the highest dose activity change, negative = inhibition, actives largely listed as inhibitors; AID 504834; hit rate 6.9% among 320,000; P. falciparum luciferase reporter growth, 96 h; further: potency means the concentration at half of the fitted maximal effect; on the % scale 0 is the no-effect control and ±100 the full control effect
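Delayed-death screen, second-generation endpoint: infected erythrocytes, 2% hematocrit, 0.05% parasitemia final; 96 hours at 37 C, 5% CO2; luciferase detection reagent; luminescence decrease equals reduced growth.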
* marks the source's active call; other numbers are inactive results; i = inactive; u = inconclusive; x = not tested or not shown; ! = a repeat was not active; [ ] = dose if it differs, or a comment. Unless noted, the call rests on the fitted dose curve; in most records, active means well fitted inhibition curve with a large enough effect; inconclusive means small, poorly fitted or top-dose-only effect, or another doubt; inactive means no such curve, though single readings can be large or run the other way.

SMILES	Shiga toxin inh	HCMV inh	Pf growth 48h	Cycloheximide cs	Pf growth 96h
CCn1cc(C(=O)O)c(=O)c2cc(Br)ccc21	-2.4	7.1	2.62µM*	-1.6	x
c1ccc(-c2nnc(-c3ccccn3)nc2NC2CCCCC2)cc1	19.1	-100.3*	0.928µM*	23.6	x
Cc1ccccc1-c1nc2sc(-c3ccccc3)cc2c(=O)o1	19.4	-22.5	-4.0%	2.0	33.9%
COc1ccc(CNC(=O)Nc2ccc([N+](=O)[O-])cc2)cc1	38.5	-10.3	x	16.8	x
Cc1ccc(-c2nc(CS(=O)CC(=O)N3CCN(c4ccc(F)cc4)CC3)c(C)o2)cc1 (stereo not given)	-1.5	-63.2*!	3.9%	-3.3	u
Cc1ccc(S(=O)(=O)N2C[C@H]3C(=O)C[C@@H](c4cccc(C)c4)N(S(=O)(=O)c4ccc(C)cc4)[C@H]3C[C@H]2c2ccccc2)cc1	x	-13.2	x	x	x
CCOC(=O)C(C)Sc1nc2c(c(-c3cccs3)c1C#N)CCC2 (stereo not given)	12.6	-26.3	u	-0.7	10.4µM*
CCC(C)NC(=O)N1c2ccccc2Sc2ccccc21 (stereo not given)	-1.7	3.5	u	1.6	u
CCCn1c(-c2cc(OC)c(OC)c(OC)c2)nc2c1c(=O)[nH]c(=O)n2Cc1ccccc1	-9.5	73.0	9.28µM*	-5.4	u
Nc1nc(C(c2ccccc2)c2ccccc2)cs1	-1.8	-15.0	-20.2%	-1.8	-22.9%
O=C(NCC(c1ccco1)N1CCc2ccccc21)C(=O)Nc1ccc(F)cc1F (stereo not given)	x	-6.6	u	x	u
Nc1c(C(=O)Nc2ccccc2)sc2ncc([N+](=O)[O-])cc12	6.6	-23.4	16.4%	11.9	32.3%
Cc1c(OC(C)C(=O)NCc2ccncc2)ccc2c3c(c(=O)oc12)CCC3 (stereo not given)	-9.7	-31.3	u	-6.2	9.28µM*
CCOc1cccc2sc(NC(=O)CCS(=O)(=O)c3ccccc3)nc12	5.1	x	u	13.3	u
Cc1cccc(-n2cc(CN3CCN(c4ccccn4)CC3)c(-c3cccc(F)c3)n2)c1	1.5	36.2	u	-2.8	u
COc1cccc(-c2noc(COc3ccccc3Cl)n2)c1	x	42.8	x	x	x
O=C(NCc1ccc2c(c1)OCO2)C1CCC(CNc2c(N3CCCC3)c(=O)c2=O)CC1 (stereo not given)	-3.4	-83.5*	u	-1.6	1.5%
CCOC(=O)C1CCN(Cc2cc(=O)oc3cc(C)ccc23)CC1	28.8	13.7	2.7%	7.6	59.2%
O=C(NCC1CCCO1)c1cc2c(=O)[nH]c3ccccc3c2s1 (stereo not given)	16.3	-31.8	1.2%	2.7	-10.7%
COc1ccc(C2=NN(S(=O)(=O)c3ccccc3)C(c3ccccc3)C2)cc1 (stereo not given)	34.0	-19.6	u	3.2	6.57µM*
Cc1ccc2[nH]c3ccccc3c(=O)c2c1	48.5*	-23.3	x	28.0*	34.2%
Cc1cc(OC(=O)c2cccc(F)c2)c([N+](=O)[O-])c(=O)[nH]1	2.3	-9.9	1.9%	1.3	-3.0%
Brc1ccc(-c2csc(N3CCOCC3)n2)cc1	136.2*	6.6	i	62.6*	u
CCOc1cc(C2CC(=O)NC3=C2C(=O)C(C(=O)OC)C(C)C3)cc(Cl)c1O (stereo not given)	-12.0	36.3	1.17µM*	1.8	-42.8%
Cc1ccc(C)c(S(=O)(=O)Nc2ccc(C(=O)N3CCCCC3)cc2)c1	-24.5	-31.6	11.6%	-1.6	10.7%
SMILES	Shiga toxin inh	HCMV inh	Pf growth 48h	Cycloheximide cs	Pf growth 96h
COc1cc2c(cc1OC)C(C(=O)Nc1ccc3c(c1)OCCO3)C1c3ccccc3CCN1C2=O (stereo not given)	13.7	-18.6	-9.3%	0.6	9.28µM*
CCc1c(C(=O)NCCc2ccc(OC)c(OC)c2)[nH]c(C)c1C(C)=O	-8.8	49.4	-14.1%	-1.1	45.9%
Cc1ccnc(NC(=O)CCC(=O)N(CC(=O)NC(C)(C)C)c2ccc3c(c2)OCCO3)c1	29.4	17.0	-22.2%	4.3	-1.9%
CCOc1ccc(NC(=O)CSc2nnc(C)n2C2CC2)cc1S(=O)(=O)N1CCCC1	x	-27.4	u	x	u
OCc1c(OCc2cccc(F)c2)ccc2ccccc12	x	100.5	54.7%	25.4*	u
COc1cccc(CNC(=O)COc2cc(=O)n(C)c3ccccc23)c1	x	-1.5	x	x	x
Cc1ccc(C)c(NC(=O)CSc2nccn2Cc2ccco2)c1	53.8*	x	5.9%	23.9*	20.3%
COc1ccc(CNC(=O)COc2cc3c(c4oc(=O)cc(C)c24)CCC(C)(C)O3)cc1OC	-5.1	9.7	10.4µM*	2.3	7.38µM*
Cc1nc2cc(-c3ccccc3)[nH]n2c(=O)c1C	63.0*	71.2	3.0%	34.1*	402.4%
COC(=O)c1ccc(CN2CCN(Cc3ccccc3)CC2)cc1	-7.4	25.7	x	-3.4	0.0%
CCc1nnc(NC(=O)C2CCN(c3ncnc4sc(C)c(C)c34)CC2)s1	x	94.2	36.3%	x	41.3%
COc1ccc(C2=C(C)C(=O)N(Cc3ccc(C(=O)NCc4ccc(C)cc4)cc3)S2(=O)=O)cc1	x	3.5	x	x	x
CSCCC(NC(=O)C1CCC(C)CC1)C(=O)NCCN1CCC(C)CC1 (stereo not given)	2.4	-35.6	4.2%	1.9	u
Cc1nc2sc(-c3ccccc3)cc2c(=O)n1/N=C/N(C)C	72.1*	143.0	322.1%	37.3*	25.4%
CCOc1cc(/C=C/C(=O)O)ccc1OCCOc1ccc(F)cc1	-6.6	-3.1	21.9%	0.3	1.4%
CCOC(=O)C(Cc1c[nH]c2ccccc12)NC(=O)c1ccccc1Br (stereo not given)	53.2*	78.2	178.6%	37.5*	56.0%
O=c1c2ccccc2nc(/C=C/c2ccccc2)n1-c1ccc(O)cc1	34.4	-88.1*	12.2%[0.00184 µM]	-7.1	u
Nc1nc(-n2cnnc2)nn1-c1ccccc1	8.5	-4.1	6.9%	-1.9	1.7%
COc1cc(/C=N/n2c(C)n[nH]c2=S)ccc1OCc1ccc(F)cc1	65.3*	-34.3	u	48.5*	93.5%
C[C@@H](C(=O)Nc1ccc2c(c1)OCCO2)n1nnc2ccccc2c1=O	106.7*	43.3	150.3%	44.9*	160.2%
N#Cc1cc2cc3c(cc2nc1SCC(=O)N1CCCC1)OCCO3	50.8*	x	63.1%	18.7	-0.7%
CCN(CC)S(=O)(=O)c1ccc(N/N=C/c2ccccc2OCC(=O)O)c([N+](=O)[O-])c1	-11.9	51.6	10.4µM*	2.1	1.65µM*
COc1ccc(C)cc1C1=CC(=O)C[C@H](c2ccc(F)cc2)C1	x	9.2	0.0%	x	u
COc1ccccc1Cc1nc(-c2cccnc2)no1	55.4*	-2.6	u	36.9*	6.0%
O=C(Nc1ccccc1)c1ccc(-c2ccc([N+](=O)[O-])cc2)o1	68.8*	-66.3*	u	31.3*	37.3%
COc1ccc(OC)c(S(=O)(=O)N2CCC(C(=O)N3CCN(c4ccc(F)cc4)CC3)CC2)c1	-5.8	-62.2*	u	9.9	u
CCCCN=C[C@]12CCC(O)CC1(O)CCC1[C@@H]2CC[C@]2(C)[C@H](C3C=CC(=O)O3)CCC12O (stereo not given in full)	-11.1	-96.8*	x	-7.3	-3.3%
CC1CCN(CC(=O)N2c3ccccc3CCc3ccccc32)CC1	-6.5	-18.5	14.7µM*	-2.5	24.7%
CCOC(=O)c1c(NC(=O)CN2C(=O)NC(C)(c3ccc(Cl)cc3)C2=O)sc(C(=O)NC)c1C (stereo not given)	-1.3	1.5	8.28µM*	1.3	4.65µM*
